Laboratory results from PubChem BioAssay (NCI).
Compounds without any hit were thinned out: in the full panel of roughly 83,000, 20% have a hit.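 The test compound was applied at a single concentration to cells in 96-well plates for 48 hours, and percent growth was recorded.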 Unmarked numbers belong to inactive results. Activity calls are given as the source filed them. The calls were made as follows: active = growth percent below 10; inactive = the rest.

test system: MOLT-4 leukemia; assay: NCI-60 one-dose screen, 48 h (100 = growth as untreated, 0 = no growth, -100 = all killed); conditions: 10 µM unless noted

Row | Compound | growth
1 | O=C(Nc1ccc(Cl)cc1)Nc1ccc(Cl)c(Cl)c1 | 6.56% (active)
2 | CC(C)Cc1ccc(C(C)C(=O)NCc2ccc(Cn3c(=O)sn(-c4ccc(Cl)cc4)c3=O)cc2)cc1 (stereo not drawn) | 85.7%
3 | COc1ccc(/C=N/NC(=O)c2cccc3cc[nH]c23)cc1O | 38.2%
4 | COc1cccc(CCC(=O)c2cc3c(N)c(C(=O)Nc4ccccc4)sc3nc2C)c1 | 22.2%
5 | CN1CCN(CCCNc2nccc(-c3c(-c4ccc(F)c(O)c4)nc4sccn34)n2)S1(=O)=O | 82.5%
6 | COc1ccccc1Nc1cc(O)c2c(=O)cc(-c3ccccc3)oc2c1 | 25.9%
7 | C[C@@H]1CN(Cc2ccc(/C=C/c3n[nH]c4ccc5nc(-c6cn[nH]c6C(F)(F)F)c6c(c5c34)CCCC6)cc2)C[C@H](C)O1 | 12.6%
8 | COc1ccc(-c2ncc(-c3ccccc3)[nH]2)cc1OC | -81.9% (active)
9 | CCOC(=O)c1ccc(Nc2ccnc(SCC(=O)c3ccc(C#N)cc3)n2)cc1 | 16.3%
10 | CCCCCCCCCCCCCCCCCCOc1ccccc1N | 22.9%
11 | COc1ccc(C2CC(c3cccc(Nc4ccncc4)c3)=NN2c2ccc(Cl)cc2)cc1 (stereo not drawn) | -7.16% (active)
12 | Clc1ccc(C2CC(c3cccc(Nc4ccncc4)c3)=NN2c2ccc(Cl)cc2)cc1 (stereo not drawn) | -5.2% (active)
13 | Clc1ccc(N2N=C(c3cccc(Nc4ccncc4)c3)CC2c2ccc(Br)cc2)cc1 (stereo not drawn) | -0.295% (active)
14 | Fc1ccc(C2CC(c3cccc(Nc4ccncc4)c3)=NN2c2ccccc2)cc1 (stereo not drawn) | 5.35% (active)
15 | COc1ccc2c(c1)OC1=C(C(=O)OC1)C2c1cc(OC)c(OC)c(OC)c1 (stereo not drawn) | 20.4%
16 | COc1ccncc1C#Cc1cncc(C(=O)Nc2ccc(CN3CCN(C)CC3)c(C(F)(F)F)c2)c1 | 22.5%
17 | Clc1cc(Cl)cc(N2N=C(c3cccc(Nc4ccncc4)c3)CC2c2ccc(Br)cc2)c1 (stereo not drawn) | 3.97% (active)

Row | Compound | growth
18 | CN1CCN(C(=O)[C@]2(C)CC[C@]3(C)CC[C@]4(C)C(=CC(=O)[C@@H]5[C@@]6(C)CCC(=O)NC(C)(C)[C@@H]6CC[C@]54C)[C@@H]3C2)CC1 | 85.6%
19 | COc1ccc(-c2nc(SCC(C)C)nc(N/N=C(/C)c3ccc(OC)c(OC)c3)c2C#N)cc1 | 55.3%
20 | CC(=O)NCCCS(=O)(=O)O | 104%
21 | CN1CCN(c2ccc(NC3=C(Cl)C(=O)c4ncccc4C3=O)cc2C#N)CC1 | -10.8% (active)
22 | COc1ccc(NS(=O)(=O)c2ccc(C)cc2)c([N+](=O)[O-])c1 | 96.3%
23 | Cc1ccc(C2CC(c3cccc(Nc4ccncc4)c3)=NN2c2ccccc2)cc1 (stereo not drawn) | -26.8% (active)
24 | COc1cc(-c2nc3occn3c2-c2ccnc(NCCNS(=O)(=O)c3ccc(Cl)cc3)n2)ccc1F | 54%
25 | C[C@]12CCc3nc(Nc4cccc(O)c4)sc3C1=CC[C@@H]1[C@@H]2CC[C@]2(C)/C(=N\NC(N)=S)CC[C@@H]12 | 5.41% (active)
26 | CCN(CC)CCCC(C)Nc1cc(-c2cccc(OC(F)(F)F)c2)nc2ccc(N3CCCC3)cc12 (stereo not drawn) | 2.34% (active)
27 | Nc1nnc2cc(Cl)ccc2n1 | 111%
28 | OC1(c2ccc(Cl)c(C(F)(F)F)c2)CCN(CCCC(c2ccc(F)cc2)c2ccc(F)cc2)CC1 | -25.8% (active)
29 | Clc1ccc(N2N=C(c3cccc(Nc4ccncc4)c3)CC2c2ccccc2)cc1 (stereo not drawn) | 89.4%
30 | CC1=NNC(=O)C1CCC(=O)N/N=C(\C)c1ccc2ccccc2c1 (stereo not drawn) | 88.9%
31 | COc1c(Cl)cc(Cl)c2ccc(C=C3C(=O)N(C)C(=O)N(C)C3=O)nc12 | 99.5%
32 | Cn1c(COC(=O)NCCN2CCOCC2)nc2c(N3CCOCC3)nc(-c3ccccc3)nc21 | -16.2% (active)
33 | COc1ccc(C(O)c2cc3c(N)c(C(=O)Nc4ccc(Br)cc4)sc3nc2C)cc1 (stereo not drawn) | 17.5%
